Experimental data as given in the supplement of paper PMC4466236.
In all, about 33,000 sequences were measured (“E-score (dimensionless, -0.5 to 0.5)”: median about -0.058, highest 2% from about 0.35 on). This excerpt belongs to a sample that is enriched for the highest values.

Each sequence was assayed on MvaT (assay: PBM 8-mer E-score (mean of HK and ME arrays) (E-score (dimensionless, -0.5 to 0.5)); higher = stronger relative binding preference).
Method: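 Protein binding microarray: GST-tagged full-length MvaT (P. aeruginosa PAO1) bound to two universal double-stranded 60-mer arrays (ME and HK), each with a constant 25-mer primer and a variable 35-mer region covering all 8-mers. The 8-mer E-score (rank-based, range -0.5 to 0.5, >0.45 = specific binding) is the mean of the two arrays.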

Sequence | PBM 8-mer E-score
AAATATGT | 0.348
CAATTCAC | 0.0398
TGGTGCAA | 0.0798
GGGCGCTA | -0.265
ACATTTTG | 0.0944
GATAAGAA | 0.121
ATATAACA | 0.423
CAGTATAA | 0.267
AGTTTATA | 0.424
ATCCTGGA | 0.0568
ATTCTTGC | 0.0322
AGCCGCCT | -0.243
AACATAAA | 0.286
CTACCCAC | -0.0554
GTAATACA | 0.295
ATAAAAGG | 0.119
TACAATAA | 0.328
AAATTAAC | 0.27
GACAAATA | 0.297
ATTGGAGC | -0.00417
GTGTTACA | 0.244
CCTCGAGC | -0.149
CGGTTATA | 0.224
AAAATTGA | 0.224
ACGGGCCG | -0.277

Sequence | PBM 8-mer E-score
CCAATGAC | -0.153
AGTAATAC | 0.297
AACAGTGT | 0.123
GACCGAAA | -0.0789
CGCACACG | -0.149
AAGTTATT | 0.415
GATTATCA | 0.193
AGGATAAA | 0.22
AAAATTAA | 0.387
TATTTTAA | 0.41
ACAAATTG | 0.137
TAATAACA | 0.379
TATTAGGA | 0.247
ATAACTAG | 0.27
GAATATTA | 0.4
AATAACGA | 0.326
CGCCCCTC | -0.202
GAGACCAC | -0.107
GAGGGGAC | -0.373
CCCCGTGA | -0.306
ATGCGCGG | -0.207
AACCGCTC | -0.22
AAAAGTAA | 0.28
TATATTGA | 0.387
ACGACCTC | -0.143

Sequence | PBM 8-mer E-score
ATGTCGAC | 0.0419
CCTGTCCG | -0.203
CACTCGTC | -0.185
ACACCGGC | -0.133
AATAATCG | 0.309
AATCGAAC | 0.176
GTTATAAA | 0.345
AAGTTAAC | 0.379
AGCCACCA | -0.0502
ACATATGA | 0.179
ATAACTTA | 0.429
GCGTGGAC | -0.192
GAGATATC | 0.163
ACTTTAAA | 0.404
ATTGGTAC | 0.139
ACTTTTTG | 0.122
AACAATTG | 0.217
CTATACAG | 0.00215
GGGTTCAC | -0.111
AGATCGCG | -0.153
TACGACAA | 0.131
CTGTTATC | 0.0487
GCGATATA | 0.361
ATGTATTG | 0.244
ATATTGTC | 0.346

Sequence | PBM 8-mer E-score
CATAATAA | 0.334
GATATAAC | 0.372
GCTTAAAC | 0.121
GTTGCATA | 0.0505
GAATTATA | 0.374
TAATACCA | 0.336
ACATTAAG | 0.265
CGATATAG | 0.196
ATAATTAC | 0.378
CAAAGTTA | 0.265
CTGGCATC | -0.181
CACCGGTG | -0.153
AGATAACG | 0.0641
AAAAATCA | 0.0153
ACTTATGG | 0.206
CTGTATAA | 0.264
GTTAATGA | 0.264
GTATAACA | 0.3
AAGGTGGG | -0.155
ATATACTA | 0.422
CTAATAAA | 0.349
TAAGAACA | 0.123
GCTTATAC | 0.166
ATGTCCTG | -0.157
GCTTATGA | -0.0922

Sequence | PBM 8-mer E-score
GATTTGAA | 0.2
ACTAGTAG | 0.0918
AAATATGC | 0.305
AGTCTTAC | 0.0995
AATAATCC | 0.26
CCAAACGC | -0.0718
CTTTATAA | 0.344
AGATATAC | 0.155
CATATTCA | 0.184
GTTATTAA | 0.383
AACATTAT | 0.34
ATACACAA | 0.154
GATATATC | 0.396
CGATACCC | -0.141
ATGTTCTA | 0.0957
GCATATTA | 0.278
AAGGGTAA | 0.109
AATTTAAC | 0.31
CTTATTAA | 0.362
ACTCAGTA | 0.118
ATAAACTC | 0.269
CTGTATTA | 0.36
CTGAATGC | -0.0524
TAATTTGA | 0.201
CTCAAGGA | -0.151

Sequence | PBM 8-mer E-score
GAATAAAC | 0.192
AGTAGACA | -0.00875
AGTATTAG | 0.27
CTAAAATA | 0.353
CATATACA | 0.275
AATTAACT | 0.354
ATGCATGA | -0.142
CGCCGGCA | -0.168
GCACATTA | 0.19
GTAAATAC | 0.228
AACAAGTA | 0.343
ATTTAATG | 0.376
AGCTGCAC | -0.122
ATACTAAG | 0.272
AATAAACT | 0.293
AAATTTCT | 0.148
CCATATTA | 0.353
AATAATAA | 0.478
GTTTTTTA | 0.248
ATAATTGA | 0.338
CCATATAG | 0.084
CCAAGTTC | 0.0376
AATAATGT | 0.408
CAAATTAA | 0.286
CCACCCTA | 0.0237

Sequence | PBM 8-mer E-score
TACGTTGA | 0.0324
AATCATAA | 0.306
ACAATTAC | 0.319
AATAAAAC | 0.341
GTCATAAC | 0.0325
AATATTCG | 0.326
CAACTTAA | 0.31
AATCCGCC | -0.0734
AAATTAAT | 0.426
AGAGGTCA | -0.266
AACGCTGC | 0.0312
TGTATTAA | 0.39
CCAATACA | 0.142
AAATACCG | 0.271
TATAATCA | 0.389
AACCCAGT | -0.0508
CAAGCACG | -0.238
AAACAAAG | 0.192
CTAATATA | 0.434
CCAAACAC | 0.111
GCGATAGC | -0.262
GCGCGTAC | -0.156
ATAGTAAC | 0.271
CTTAAATA | 0.337
AGGGTACC | -0.343
